Assay outcomes: PubChem, National Center for Advancing Translational Sciences (NCATS)
D2 antagonist: antagonists of human D2 dopamine receptor | HEK293 TREx D2 cells, calcium flux, dopamine EC80 | 2% of 340,000 active | inhibition, % at 10 µM | AID 485344 | P14416; in the data active means inhibition above about 30%; inactive means below that, where a call was filed; further: 0% is about no effect
Target sequence (P14416 whole entry, looked up): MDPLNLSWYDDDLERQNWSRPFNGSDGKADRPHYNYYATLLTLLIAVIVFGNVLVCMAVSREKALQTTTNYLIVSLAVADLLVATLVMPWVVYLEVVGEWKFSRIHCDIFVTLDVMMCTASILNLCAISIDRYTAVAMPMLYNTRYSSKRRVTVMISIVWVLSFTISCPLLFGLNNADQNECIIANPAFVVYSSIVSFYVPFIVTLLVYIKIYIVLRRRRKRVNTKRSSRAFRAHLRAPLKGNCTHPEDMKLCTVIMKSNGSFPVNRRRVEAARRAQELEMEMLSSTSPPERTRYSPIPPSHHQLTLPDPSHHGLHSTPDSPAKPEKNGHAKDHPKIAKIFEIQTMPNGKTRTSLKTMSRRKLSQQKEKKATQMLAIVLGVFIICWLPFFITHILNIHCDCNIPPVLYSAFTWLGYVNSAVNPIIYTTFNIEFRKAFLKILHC
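Overnight-induced (tetracycline, 30 C) HEK293 T-REx cells carrying force-coupled D2 receive a no-wash calcium dye, then compound, then EC80 dopamine at 180 s; signals are read kinetically throughout.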
D2 PAM-1: positive allosteric modulators of human D2 dopamine receptor | DiscoveRx D2 beta-arrestin cells, luminescence, 90 min; 100% = 57 uM dopamine signal | 0.23% of 360,000 active | AID 624464 | P14416 | potentiation, % (test concentration not listed); in the data active means potentiation above about 50%; inconclusive means mostly about 30% to 49%
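PathHunter beta-arrestin assay in DiscoveRx D2 cells. Compounds were added with an EC20 of dopamine (50 nM final) for 90 min at 37 deg C. Luminescence was read 1 h after detection reagent, with 57 uM dopamine as the EC100 control.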
D2 ag-1: agonists of human D2 dopamine receptor. P14416. HEK293 T-REx D2 cells, calcium flux agonist mode. activation, % at 2 µM. 0.53% of 340,000 active;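 active means activation over 3 SD above normal in the single-dose calcium agonist read, cut at about 30% in these data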; further: 0% is about no effect
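Calcium-flux readout, 1 cycle/sec over 180 s following compound pin transfer, in inducible HEK293 Trex D2 cells (force-coupled); dopamine controls included. Positive calcium responses during this window marked compounds as potential agonists.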
D2 PAM-2: positive allosteric modulators of human D2 dopamine receptor; 0.34% of 340,000 active; AID 485347; potentiation, % at 10 µM; HEK293 T-REx D2, calcium flux, EC20 dopamine potentiation;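 active means potentiation over 3 SD above the plate norm, cut at about 30% in these data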; further: 0% is about no effect
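Using a no-wash calcium dye in inducible, force-coupled HEK293 Trex cells expressing D2, we tracked fluorescence each second for 180 s after compound, then for 180 s after EC20 dopamine to detect augmented signalling.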
D2 ag-2: agonists of human D2 dopamine receptor (beta-arrestin). 0.084% of 360,000 active. DiscoveRx PathHunter D2 beta-arrestin, luminescence, 90 min; 100% = 57 uM dopamine signal. P14416. AID 624465. activation, % (no concentration beside the values); in the data active means activation above about 40%; inconclusive means between about 15% and that limit
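Agonist mode: compounds alone added to overnight-plated D2 PathHunter cells for 90 min at 37 C, with 57 uM final dopamine (EC100) defining full response. Beta-arrestin recruitment detected by chemiluminescent reagent, read after 1 h at ambient temperature.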
D3 arrestin ag: D3 receptor agonism confirmed, beta-arrestin readout; AID 720506; 4% of 2,300 active; Potency, µM (top dose mostly 76.9 µM), inactives show at the top dose activation, most hits filed as activators; shares compounds with D2 ag-1; DiscoveRx D3 beta-arrestin cells, luminescence, 90 min;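 further: potency means the concentration at half of the fitted maximal effect; 100% = dopamine control response; nearly all actives have a fitted effect of over 70% in size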
D2 ag-3: counter-screen for D3 agonists: human D2 dopamine receptor agonism; Potency, µM (series often up to 76.9 µM), for the others: at the top dose activation, usual class: activators; 5.9% of 2,300 active; AID 720507; shares compounds with D2 ag-1; DiscoveRx PathHunter D2 beta-arrestin, luminescence, 90 min; response scale: percent relative to full dopamine signal; further: potency means the concentration at half of the fitted maximal effect; % of control where 0% means no effect; nearly all actives have a fitted effect of over 70% in size
* hit, by the source's call; u = inconclusive; x = not tested or not shown. Hits are enriched below; roughly 2.4% of the tested compounds scored in any of these assays. Unless noted, the call rests on the fitted dose curve; in most records, active means well fitted activation curve with a large enough effect; inconclusive means small, poorly fitted or top-dose-only effect; inactive means flat fitted curve, though single readings scatter.

SMILES	D2 antagonist	D2 PAM-1	D2 ag-1	D2 PAM-2	D2 ag-2	D3 arrestin ag	D2 ag-3
CC(C)NC[C@H](O)c1ccc(O)c(O)c1	12	-5	5	9	-4	x	x
Cc1ccccc1NC(=O)CN1CCN(C(=O)c2ccco2)CC1	-15	4	44*	-11	11	-6%	22%
Fc1cc(F)cc(Nc2nc(Cl)nc(NC3CCCC3)n2)c1	-4	x	-1	-5	x	-6%	0%
O=C(Nc1ccnn1C1CCN(C/C=C/c2ccccc2)CC1)C1CCCC1	28	-18	58*	-21	4	-3%	6%
Cc1ccc(C)n1CCN1CCN(C(=O)c2ccc(Cl)cc2)CC1	9	-34	-2	-17	0	x	x
c1ccc(N2CCN(CCc3nnc4n3CCCCC4)CC2)cc1	27	-20	32*	11	5	-2%	8%
O=C(c1cc2ccccc2o1)N1CC=C(c2ccccc2)CC1	46*	-12	58*	-16	-20	12%	7%
COc1ccc(C(=O)Nc2ccc3c(c2)OCO3)cc1S(=O)(=O)N1CCOCC1	x	-9	x	x	-2	x	x
O=S(=O)(c1ccc(NC(=S)N/N=C/c2c3ccccc3cc3ccccc23)cc1)N1CCOCC1	24	-12	0	8	2	29%	13%
O=Cc1c(N2CCCCCC2)nc2ccccn2c1=O	-7	-3	56*	-16	4	-1%	1%
O=C1/C(=C/c2cccc(Cl)c2)SC(=S)N1CCC(=O)N1CCCCC1CCO (stereo unspecified)	17	-11	1	-13	6	x	x
CN1C(=O)c2oc3ccccc3c(=O)c2C1c1cccnc1 (stereo unspecified)	x	-7	x	x	-2	x	x
CCOCCn1c(CN2CCN(c3ccc(F)cc3)CC2)nc2c1c(=O)n(C)c(=O)n2C	-20	-15	0	3	-2	x	x
Nc1ccc(C=Cc2ccc(N)cc2)cc1	x	17	x	x	7	x	x
CCOc1ccc(-c2cc(NC(=O)c3cccc(Cl)c3)c(C(=O)OC)s2)cc1	x	x	x	1	x	x	x
CCOCCCNC(=S)N1CCN(c2nc(-c3ccccc3)cs2)CC1	x	-3	x	x	-5	x	x
CCCS(=O)(=O)NC(=O)C1(C)CCCN(C(=O)COc2ccc(Cl)cc2Cl)C1 (stereo unspecified)	x	-22	x	x	-7	x	x
Cc1ccc(C)c(NC(=O)c2cc(C)nc3ccccc23)c1	-2	13	-2	1	0	x	x
CCCCN(C)C(=O)c1nc2ccccn2c1CN1CCN(c2ccccn2)CC1	5	-11	53*	-25	1	29%	11%
Cc1sc2nc(CSCC(=O)Nc3ccc(C(F)(F)F)cc3)[nH]c(=O)c2c1C	-17	0	1	3	2	-6%	-2%
O=C(CN1CCN(Cc2ccccc2)CC1)NC(=O)NC1CCCCC1	-4	-20	0	13	-4	x	x
CN(c1ccc(C(=O)N2CCN(Cc3ccccc3)CC2)cc1)S(=O)(=O)c1ccc(Cl)cc1	90*	-16	65*	-25	u	4%	u
CC(C)Oc1cccc(NC(=O)c2cnccc2C(F)(F)F)c1	22	-17	0	8	-4	x	x
CCCCn1c(N)c(N(CCC(C)C)C(=O)c2cccc(N3C(=O)c4ccccc4C3=O)c2)c(=O)[nH]c1=O	x	-11	x	x	-1	x	x
CC1CCN(c2ccc(C(=O)NCc3ccco3)cc2[N+](=O)[O-])CC1	6	-14	0	2	-1	-10%	-11%
O=C(CCS(=O)(=O)c1cccc2nsnc12)N1CCN(C(=O)c2ccco2)CC1	11	-10	0	-6	-7	x	x
Nc1ccn(CC(=O)NCCNc2ccc([N+](=O)[O-])cn2)c(=O)n1	-1	-6	0	-11	-4	-7%	-5%
Oc1ccc(Cl)cc1CNCc1ccc(Cl)cc1	-6	-81	1	-20	0	-3%	-2%
